# Results filed as inconclusive are left out. A number with no mark means an inactive call. Calls of active or inactive are those of the source. Calls follow the shape of the full dose curve; tested in HEK293 reporter line.
# Experiment: qHTS for Inhibitors of the Functional Ribonucleoprotein Complex (vRNP) of Lassa (LASV) Arenavirus: LASV Primary Screen - GLuc reporter signal (AID 1347082); also: nearly all actives have a fitted effect of over 60% in size
# Details: LASV minigenome vRNP, Gaussia luciferase reporter; series mostly up to 57.5 µM; activity change, negative = inhibition: at the top concentration
# % is scaled to controls: 0 for no effect and ±100 for the full control effect.
Structure (SMILES),"activity change, negative = inhibition",Potency
O=c1[nH]c(=O)n([C@H]2CCCO2)cc1F,-1.98%,–
CC(=O)Oc1cc(C(C)C)c(OCCN(C)C)cc1C,–,inactive
S=c1nc[nH]c2nc[nH]c12,-37.6%,–
O=C1c2c(O)cccc2Cc2cccc(O)c21,2.7%,–
O=P(O)(O)OCC(O)CO (stereo unspecified),-0.0875%,–
C[C@@H]1C[C@H]2[C@@H]3C[C@H](F)C4=CC(=O)C=C[C@]4(C)[C@@]3(F)[C@@H](O)C[C@]2(C)[C@@]1(O)C(=O)CO,7.58%,–
CN1C(C)(C)CCCC1(C)C,2.52%,–
CC(=O)OCC(COC(C)=O)OC(C)=O,-18.9%,–
Cc1cc2nc3c(=O)[nH]c(=O)nc-3n(C[C@H](O)[C@H](O)[C@H](O)CO)c2cc1C,-8.83% [at 24.7 µM],–
COC(=O)C1=C(C)NC(C)=C(C(=O)OCC(C)=O)C1c1ccccc1[N+](=O)[O-] (stereo unspecified),-25.1%,–
NC(N)=NCCN1CCCCCCC1,1.43% [at 0.757 µM],–
Cc1ccccc1C(=O)Nc1ccc(C(=O)N2CCCC(N(C)C)c3ccccc32)cc1 (stereo unspecified),-29.3%,–
O=C1CCCc2c(O)cccc21,5.13%,–
CCOC(=O)C(O)c1ccccc1 (stereo unspecified),2.32%,–
Nc1cc(C(Cl)=C(Cl)Cl)c(S(N)(=O)=O)cc1S(N)(=O)=O,–,inactive
O=C(O)Cn1c(=O)n(Cc2ccc(Br)cc2F)c(=O)c2ccc(Cl)cc21,-9.26%,–
COc1cc(C(=O)N2CCCCCCC2)cc(OC)c1OC,-1.97%,–
O=C(O)c1c(O)c(-c2ccccc2)nc2ccccc12,12.4%,–
O=C1C(O)=C(O)C(=O)C(O)=C1O,-24.6%,–
O=C(O)CCC(=O)O,-9.94%,–
Nc1ccc(C(=O)O)c(O)c1,-9.6%,–
